Consider 30 molecules from PubChem BioAssay (NCATS).

Holding throughout (assay): Confirmatory Screen for Target Class Profiling of Small Molecule Inhibitors of Methyltransferases (AID 1745852); as to activity change, negative = inhibition: % is scaled to controls: 0 for no effect and ±100 for the full control effect
For assay [1], the target named is Catechol O-methyltransferase (Homo sapiens) (UniProt P21964). The following applies: MTase-Glo luminescence, SAH detection, recombinant enzyme; measured here: COMT max response; stronger effect = lower value.
Assay [2] addresses Guanidinoacetate N-methyltransferase (Homo sapiens) (UniProt Q14353). The following applies: MTase-Glo luminescence, SAH detection, recombinant enzyme; activity change, negative = inhibition: at 57.3 µM (top of the series) unless noted; series mostly up to 57.3 µM.
In assay [3] the target is Nicotinamide N-methyltransferase (Homo sapiens) (UniProt P40261). The note with it: MTase-Glo luminescence, SAH detection, recombinant enzyme; measured here: NNMT max response; stronger effect = lower value.
Assay [4] concerns the target Phenylethanolamine N-methyltransferase (Homo sapiens) (UniProt P11086). The following applies: MTase-Glo luminescence, SAH detection, recombinant enzyme; measured here: PNMT max response; stronger effect = lower value.

Active and inactive are the calls of the source. Calls follow the shape of the full dose curve.
Potency is read from the fitted curve at half-maximal effect.

Chain of Nicotinamide N-methyltransferase (Homo sapiens) (P40261 whole entry, looked up): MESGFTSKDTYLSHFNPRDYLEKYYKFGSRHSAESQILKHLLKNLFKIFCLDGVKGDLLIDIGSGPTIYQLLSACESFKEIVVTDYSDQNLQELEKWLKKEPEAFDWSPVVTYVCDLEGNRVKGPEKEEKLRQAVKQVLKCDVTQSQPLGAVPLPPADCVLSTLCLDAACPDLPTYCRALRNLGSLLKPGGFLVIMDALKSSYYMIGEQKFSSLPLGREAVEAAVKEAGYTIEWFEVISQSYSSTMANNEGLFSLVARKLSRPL
Chain of Catechol O-methyltransferase (Homo sapiens) (P21964 whole entry, looked up): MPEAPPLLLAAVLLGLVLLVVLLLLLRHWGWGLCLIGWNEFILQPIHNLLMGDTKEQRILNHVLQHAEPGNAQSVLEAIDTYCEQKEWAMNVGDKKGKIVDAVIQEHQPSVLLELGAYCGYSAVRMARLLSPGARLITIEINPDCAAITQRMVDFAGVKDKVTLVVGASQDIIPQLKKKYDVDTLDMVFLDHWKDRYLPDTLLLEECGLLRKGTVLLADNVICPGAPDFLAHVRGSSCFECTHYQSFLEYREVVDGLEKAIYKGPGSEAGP
Chain of Phenylethanolamine N-methyltransferase (Homo sapiens) (P11086 whole entry, looked up): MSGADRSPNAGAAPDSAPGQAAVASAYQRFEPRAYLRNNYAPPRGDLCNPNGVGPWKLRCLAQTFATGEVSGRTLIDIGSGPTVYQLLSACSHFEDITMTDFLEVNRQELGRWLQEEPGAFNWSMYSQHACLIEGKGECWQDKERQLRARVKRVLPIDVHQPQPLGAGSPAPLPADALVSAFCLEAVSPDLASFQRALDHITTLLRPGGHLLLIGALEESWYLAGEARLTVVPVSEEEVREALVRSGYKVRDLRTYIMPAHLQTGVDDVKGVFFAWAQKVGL

Take `c1ccc(-c2[nH]nc3ncc(-c4cn[nH]c4)nc23)cc1`: the activity is -73.4% in assay [1], -59.9% in assay [3] and -83.4% in assay [4]. In addition, in assay [2], the Potency was 31.2 µM (active).

As to `Cc1ccc2nc(CN(C)C(=O)C3CCC(=O)N(C4CCCCCC4)C3)[nH]c2c1` (stereo not given), the activity in assay [1] was -3.1%; in assay [3], -9.1%; in assay [4] it was -9.49%. Besides, in assay [2], the activity change, negative = inhibition was -4.65%.

For the molecule `COc1cncc(Nc2ncc(-c3ccccc3OC)c3c2OCC3)c1`, the activity in assay [1] was 0.728%; in assay [3] it was -19.7%; in assay [4] it was 0.675%. Also, the activity change, negative = inhibition in assay [2] is 2.22% [at 85.7 µM].

In the case of `CC1CCN(CCCNC(=O)CCc2nnc3n(Cc4ccccc4)c(=O)c4ccccc4n23)CC1`, the values for the activity in assay [1], in assay [3] and in assay [4] were 0.801%, -2.83% and 2.06%, respectively. Moreover, the activity change, negative = inhibition in assay [2] was determined as 0%.

On to `CC(C)Cn1c(=O)c2ccccc2n2c(CCC(=O)N3CCN(c4ccccc4)CC3)nnc12`, for which the activity is 2.06% in assay [1], -46.8% in assay [3] and -1.48% in assay [4]. Besides, the activity change, negative = inhibition in assay [2] turned out to be 0%.

For `CC(C)c1nccn1CCCNC(=O)c1ccc(-c2cccc(F)c2)nc1`, the results for the activity in assay [1], in assay [3] and in assay [4] were 4.81%, 9.65% and -0.0651%, respectively. For the same molecule, the activity change, negative = inhibition in assay [2] came out at 3.97%.

Consider `Cn1cc(CN2CCCC(COc3ccccc3C(=O)N3CCCCC3)C2)c2ccccc21` (stereo not given), for which the activity in assay [1] amounted to 6.44%; in assay [3], 4.53%; in assay [4], 3.6%. For the same molecule, the activity change, negative = inhibition in assay [2] came to 7.22%.

For the molecule `Cc1ccc(Cn2c(=O)c3ccccc3n3c(CCC(=O)NCCN4CCCC4)nnc23)cc1`, the activity in assay [1] is -6.32%; in assay [3], -16.1%; in assay [4], -2.34%. Further, the activity change, negative = inhibition in assay [2] is -1.98%.

Turning to `CCCC1c2cccn2CCN1C(=O)Nc1ccc(C)cc1Cl` (stereo not given), the activity in assay [1] is 0.596%; in assay [3], -6.98%; in assay [4], -0.613%. The Potency result in assay [2] was “inactive”.

As to `Cc1cc(NS(=O)(=O)c2ccc3[nH]c(=O)[nH]c3c2)ccc1Br`, the activity in assay [1] was 1.24%; in assay [3] it was -14.5%; in assay [4], -63.7%. The activity change, negative = inhibition in assay [2] was 0.289%.

Take `Cc1cnc(CCNC(=O)c2cccs2)n1C1CCC1`: the activity in assay [1] stood at 0.518%; in assay [3] it was 8.96%; in assay [4], 6.31%. Further, the activity change, negative = inhibition in assay [2] amounted to 3.29%.

For the molecule `Cn1c(=O)c2ccnn2c2ccc(C(=O)NCC3CCN(Cc4ccccc4F)CC3)cc21`, the figures for the activity in assay [1], in assay [3] and in assay [4] were 3.91%, -38.8% and 2.1%, respectively. For the same molecule, in assay [2], the activity change, negative = inhibition worked out at 6.11%.

On to `CC(C)Cn1c(=O)c2ccccc2n2c(=O)n(CC(=O)c3cccc(Cl)c3)nc12`, for which the activity in assay [1] is -9.22%; in assay [3], -38.9%; in assay [4] it was -8.68%. Also, the activity change, negative = inhibition in assay [2] was -5.46%.

As to `COc1ccccc1CC(=O)N1CCCc2ncc(C(=O)Nc3cccc(Cl)c3)cc21`, the activity in assay [1] stood at 2.46%; in assay [3], 9.05%; in assay [4], 3.39%. For the same molecule, the activity change, negative = inhibition in assay [2] was found to be 2.54% [at 85.7 µM].

As to `Fc1cccc(-c2nnn3c2nc(NCCc2ccccc2)c2ccccc23)c1`, the activity was -4.7% in assay [1], -12.6% in assay [3] and -9.28% in assay [4]. For the same molecule, the activity change, negative = inhibition in assay [2] is -1.64%.

Turning to `COc1ccccc1-c1[nH]nc2ncc(C(=O)N3CCN(Cc4ccccc4)CC3)nc12`, the activity in assay [1] is -51.3%; in assay [3], -37.2%; in assay [4], -61.8%. Moreover, the Potency in assay [2] was 35 µM (active).

With `CC1=C[C@@H](CN(CC2CC2)CC2CC2)[C@H](C(C)C)C[C@H]1Cc1nc2ccncc2[nH]1`, the activity is 3.81% in assay [1], -1.17% in assay [3] and 3.65% in assay [4]. Further, in assay [2], the activity change, negative = inhibition was 4.35% [at 85.7 µM].

In the case of `CCNc1nccc(N2CCC(CC(=O)N3CCN(c4ccccc4F)CC3)CC2)n1`, the activity in assay [1] was 6.4%; in assay [3] it was 2.88%; in assay [4], 5.27%. The activity change, negative = inhibition in assay [2] worked out at 4.58%.

Turning to `O=C(NCc1cccc(Cl)c1)c1cnc2c(c1)N(C(=O)Cc1ccc(O)cc1)CCC2`, the activity in assay [1] was -2.5%; in assay [3], -5.79%; in assay [4] it was -1%. In addition, in assay [2], the activity change, negative = inhibition is -3.31% [at 85.7 µM].

In the case of `COc1ccc(-c2n[nH]n3c2nc(=O)c2ccc(C(=O)NC(C)c4ccc(F)cc4)cc23)cc1` (stereo not given), the results for the activity in assay [1], in assay [3] and in assay [4] were -18.7%, -25% and -17.7%, respectively. In assay [2], the activity change, negative = inhibition is -8.96%.

With `CCCNc1cc(N2CCC(CCC(=O)NCCN3CCCCCC3)CC2)ncn1`, the activity was 7.42% in assay [1], -8.06% in assay [3] and 0.426% in assay [4]. For the same molecule, the activity change, negative = inhibition in assay [2] came out at 8.04%.

As to `COCCCNC(=O)c1cnc2n[nH]c(-c3ccccc3)c2n1`, the activity in assay [1] is -62.1%; in assay [3], -64.3%; in assay [4], -75.1%. Moreover, the Potency in assay [2] was 39.3 µM (active).

Take `COc1ccc(CCNC(=O)c2ccc3c(=O)nc4c(-c5cccc(F)c5)n[nH]n4c3c2)cc1OC`: the activity was -16% in assay [1], -27.1% in assay [3] and -14.6% in assay [4]. For the same molecule, the Potency in assay [2] was 10.8 µM (active).

Turning to `COc1ccc(N2CCN(C(=O)c3cc(NC(C)=O)cc4nc(C)ccc34)CC2)cc1`, the figures for the activity in assay [1], in assay [3] and in assay [4] were 1.89%, 4.7% and 7.32%, respectively. Also, the activity change, negative = inhibition in assay [2] was 4.56%.

In the case of `CCCn1c(=O)c2cc(F)ccc2n2c(SCc3c(F)cccc3Cl)nnc12`, the activity is 4.81% in assay [1], -24.8% in assay [3] and 0.382% in assay [4]. The activity change, negative = inhibition in assay [2] was 0.239%.

Regarding `Cc1ccccc1-c1[nH]nc2ncc(-c3c(C)noc3C)nc12`, the activity is -14.4% in assay [1], -31.8% in assay [3] and -28.1% in assay [4]. The activity change, negative = inhibition in assay [2] is -10.5% [at 85.7 µM].

In the case of `CN(CCc1nc2ccc(Cl)cc2[nH]1)c1cc(C2CC(O)C2)nc(N)n1` (stereo not given), the activity was 4.84% in assay [1], -2.79% in assay [3] and 3.63% in assay [4]. Moreover, the activity change, negative = inhibition in assay [2] was determined as 2.73%.

As to `COc1ccccc1-c1[nH]nc2ncc(C(=O)NCC3CC3)nc12`, the activity was -33.3% in assay [1], -16.5% in assay [3] and -40.5% in assay [4]. Further, the activity change, negative = inhibition in assay [2] is -13.8% [at 85.7 µM].

On to `O=C(CCCc1nnc2n3nc(-c4ccccc4)nc3c3ccccc3n12)NCCN1CCCC1`, for which the activity in assay [1] was 3.65%; in assay [3], -3.84%; in assay [4] it was 0%. For the same molecule, in assay [2], the activity change, negative = inhibition came out at 0%.

In the case of `CCCCCNC(=O)c1sc(=S)n2c1[nH]c(=O)c1ccc(C(=O)OC)cc12`, the activity in assay [1] was -39.2%; in assay [3] it was -59.4%; in assay [4], -27%. Moreover, the Potency in assay [2] was 30.4 µM (active).
